Bioassay records: PubChem BioAssay, Johns Hopkins Ion Channel Center
In the library only some 1.6% were active in any assay of this set; here they are far more common.
KCNQ2 inh = blocks the rat KCNQ2 potassium channel | O88943 | CHO-K1 KCNQ2, FluxOR thallium flux, 20 min; active compounds read low | B-score at 10 µM | 1.1% of 310,000 active | AID 2156;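 active = fluorescence ratio B-score at most minus 3 library SDs, with starting brightness B-score within 2 library SDs, cut at about -5.5 in these data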
KCNQ2 enhance = enhances the rat KCNQ2 potassium channel; O88943; CHO-K1 KCNQ2, FluxOR thallium flux fluorescence; active compounds read high; B-score at 10 µM; 0.54% of 310,000 active; AID 2239;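 active = fluorescence ratio B-score at least 3 SD of library B-scores, with initial fluorescence B-score within 3 of them, cut at about 5.3 in these data; same plate scores as AID 2156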;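 also: B-score of peak minus minimum over baseline fluorescence ratio after K+ and Tl+ stimulus; positive B-score means potentiation of KCNQ2 with more thallium influx and brighter signal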
Kir21 confirm = confirmation of mouse Kir2.1 potassium channel inhibitors; shares compounds with KCNQ2 enhance; Kir2.1-expressing cells, FluxOR thallium flux fluorescence; active compounds read low; Tl flux remaining, % of negative control (active compounds read low), % at 10 µM; 41% of 2,300 active;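 active = Primary-screen hit whose thallium flux fell at least 3 control SD below untreated wells in both duplicates, with normal baseline fluorescence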;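 also: 0% = blank wells without stimulus and 100% = stimulated no-compound controls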
Target sequence (P35561 whole entry, looked up): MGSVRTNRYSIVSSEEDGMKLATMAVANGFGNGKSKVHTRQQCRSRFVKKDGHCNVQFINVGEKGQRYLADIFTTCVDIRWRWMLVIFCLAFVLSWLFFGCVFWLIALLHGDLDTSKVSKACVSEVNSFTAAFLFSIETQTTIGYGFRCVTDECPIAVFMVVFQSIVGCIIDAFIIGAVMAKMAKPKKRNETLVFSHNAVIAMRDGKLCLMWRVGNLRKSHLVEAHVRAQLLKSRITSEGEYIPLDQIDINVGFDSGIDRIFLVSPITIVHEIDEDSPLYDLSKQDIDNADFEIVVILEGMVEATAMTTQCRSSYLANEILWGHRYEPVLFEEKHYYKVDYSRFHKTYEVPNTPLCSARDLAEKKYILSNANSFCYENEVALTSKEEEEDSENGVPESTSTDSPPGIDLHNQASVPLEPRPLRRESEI
HEK293 Tl flux = alters thallium flux in parental HEK293 cells, Kir2.1 counter-screen; shares compounds with KCNQ2 enhance; FluxOR thallium flux fluorescence; 0% = unstimulated blank wells; FluxOR signal as % of negative control (100 = no effect), % at 10 µM; 19% of 2,300 active;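 active = dye signal at least 3 control SD above or below untreated wells in both duplicates, raw fluorescence within 3, either direction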;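 also: percent is based on the flux ratio of peak minus minimum fluorescence over baseline F0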
CHO-K1 Tl ctr = counter-screen for KCNQ2 potentiators: effect in parental CHO-K1 cells | FluxOR thallium flux fluorescence; zero = vehicle mean+3SD, 100% = vehicle-minus-blank window | shares compounds with KCNQ2 enhance | 43% of 1,200 active | AID 2282 | activity increase over 3SD of controls, % at 10 µM;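 active = signal rise of at least 3 SD above the untreated control mean, in both duplicate wells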;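 also: counter screen of KCNQ2 potentiator hits so any rise reflects channel-independent effects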
KCNQ1 pot spec = selectivity of KCNQ2 potentiators: effect on human KCNQ1. shares compounds with KCNQ2 enhance. CHO KCNQ1 stable, FluxOR thallium flux fluorescence; beyond 3SD, as % of vehicle-control signal. activation over 3SD threshold, % at 10 µM. 28% of 1,200 active. AID 2283;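 active = fluorescence ratio rise of at least 3 SD of vehicle wells above their mean, in both replicate wells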;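 also: 0% = vehicle mean plus 3 SD and 100% = vehicle minus unstimulated blank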
KCNQ2 pot conf = confirmation of rat KCNQ2 potassium channel potentiators | AID 2287 | shares compounds with KCNQ2 enhance | 68% of 1,200 active | potentiation, less the hit threshold, % at 10 µM | CHO-KCNQ2 cells, FluxOR thallium flux fluorescence;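 active = fluorescence ratio rising 3 SD or more over the vehicle control mean in both replicates, plus primary screen hit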;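 also: peak minus minimum thallium fluorescence divided by baseline after K/Tl stimulus; 0% = vehicle mean plus 3 SD and 100% = vehicle minus unstimulated blank difference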
Kir2-1 sel = selectivity of KCNQ2 potentiators: effect on mouse Kir2.1; activity over 3SD threshold, % at 10 µM; AID 2345; shares compounds with KCNQ2 enhance; 2% of 1,200 active; HEK293 Kir2.1, FluxOR thallium flux fluorescence;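 active = fluorescence ratio rise of at least 3 SD above the vehicle-control mean, seen in both replicates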;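 also: 0% = vehicle mean plus 3 SD and 100% = vehicle minus no-stimulus blank window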
KCNQ2 W236L MoA = KCNQ2 potentiators acting on retigabine-insensitive rat KCNQ2 W236L mutant | shares compounds with KCNQ2 enhance | CHO KCNQ2-W236L, automated patch clamp current | AID 2558 | current increase over 3SD of negative controls (%), active compounds read high, % at 25 µM | 10% of 940 active;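 active = current increase at least 3 SD of the untreated controls above them in both duplicate recordings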
* hit, by the source's call; i = inactive; x = no result given.

SMILES	KCNQ2 inh	KCNQ2 enhance	Kir21 confirm	HEK293 Tl flux	CHO-K1 Tl ctr	KCNQ1 pot spec	KCNQ2 pot conf	Kir2-1 sel	others
COC(=O)Cn1ncc(N(C)Cc2ccccc2)c(Cl)c1=O	i	0.39	x	x	x	x	x	x
COc1cc(S(=O)(=O)Nc2cccc(C)c2)ccc1NC(=O)c1ccncc1	i	1.7	x	x	x	x	x	x
Cc1cccc(NC(=O)c2cc(-c3ccccn3)nc3ccccc23)c1C	i	x	x	x	x	x	x	x
S=C(NCCc1ccc(Cl)cc1)NCc1ccccc1	i	x	i	i	x	x	x	x
CNC(=O)C(=O)Nc1cc2c3c(c1)C(C)C(=O)N3CCC2 (stereo not given)	i	1	x	x	x	x	x	x
CC(C)(C)OC(=O)NCCc1nnc(SCc2cccc(Cl)c2)o1	i	x	26%*	i	x	x	x	x
CC1CCc2c(sc(NS(=O)(=O)c3ccccc3)c2C(=O)OC(C)C)C1 (stereo not given)	i	4.1	i	i	x	x	x	x
COc1ccc(-c2ccc(NC(=O)c3ccc(Br)o3)cc2)nn1	i	x	x	x	x	x	x	x
Cc1csc(NC(=O)CSc2nc(C(C)C)nc3ccccc23)n1	i	6.2*	x	x	18*	-29	1.0*	-70	KCNQ2 W236L MoA=i
CC(C)CN1C(=O)C(=O)N(CC(=O)N2CCN(c3ccccc3)CC2)C1=O	i	x	x	x	x	x	x	x
CCc1noc(C)c1C(=O)N1CCN(S(=O)(=O)c2cccs2)CC1	i	x	x	x	x	x	x	x
Cc1cccnc1NC(=S)Nc1ccc(Br)cc1Cl	i	x	x	x	x	x	x	x
O=C(CN1CCCC(O)C1)N1c2ccccc2Sc2ccc(C(F)(F)F)cc21 (stereo not given)	i	x	x	x	x	x	x	x
CC(=O)Nc1ccc(NC(=O)c2ccc(COc3ccccc3Br)o2)cc1	i	0.53	x	x	x	x	x	x
Oc1c(Cl)cc(Cl)c2cccnc12	i	7.8*	i	176%*	-12	-15	11*	-12	KCNQ2 W236L MoA=i
CCc1nc(SCC(=O)N2CCCCCC2)c2c(=O)n(C)c(=O)n(C)c2n1	i	5.5*	i	i	-16	5.9*	35*	-49	KCNQ2 W236L MoA=i
O=C(OCC(=O)N1CCN(C(=O)COC(=O)c2ccc(O)cc2O)CC1)c1ccc(O)cc1O	i	x	x	x	x	x	x	x
CN(C(=O)CSc1nnc(CN2CCCC2)n1Cc1ccccc1)c1ccccc1	i	0.32	x	x	x	x	x	x
CCOC(=O)Cn1c(=N)n(CCOc2ccc3ccccc3c2)c2ccccc21	i	x	28%*	i	x	x	x	x
COc1ccc(C(C(=O)NC(C)(C)C)N(C(=O)CCC(=O)Nc2cc(C)on2)c2cccc(F)c2)cc1 (stereo not given)	i	5.6*	i	i	-21	-6	-27	-30
Cc1ccc(NC(=O)c2ccc(Cn3cc(Cl)cn3)o2)c(C)c1	i	x	26%*	i	x	x	x	x
O=C1NC(=S)S/C1=C\c1cc2ccccc2nc1N1CCCCC1	i	5.5*	i	i	23*	-17	21*	-21	KCNQ2 W236L MoA=i
CCCOP(=O)(OCCC)C(Nc1ccc(C(=O)O)cc1)c1ccccc1 (stereo not given)	i	0.14	x	x	x	x	x	x
C/C(=N\NC(=O)C1COc2ccccc2O1)c1ccc(N2CCOCC2)cc1 (stereo not given)	i	9.2*	i	i	26*	-14	-20	-35
CCOC(=O)c1c(CSc2ccsc2)n(C)c2cc(Br)c(O)c(CN(C)C)c12	i	x	60%*	66%*	x	x	x	x
